PubChem BioAssay
Inconclusive results are not listed. Activity calls are given as the source filed them.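 The calls were made as follows, unless noted: active = normalized viability below 100% at a tested concentration; inactive = the rest.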

What was measured:
[1] = drug combination growth inhibition, ovarian cancer – cell-based, oncology-focused library, rucaparib conditional, profiling panel (AID 1508598); settings: patient-derived ovarian cancer cells, CellTiter-Glo viability, 144 h, stronger effect = lower value
[2] = viability loss in pontine glioma line – cell-based, SU-DIPG-XVII, MIPE5.0, CellTiter-Glo, qHTS, dose response (AID 1347060; cut-off not given, nearly all actives have AC50 up to about 26 µM;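 also: cells exposed to compound for 48 hours before viability readout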); settings: CellTiter-Glo ATP luminescence
[3] = viability loss in pontine glioma line – cell-based, JHH-DIPG-1, MIPE4.0, CellTiter-Glo, qHTS, dose response (AID 1347062; cut-off not given, nearly all actives have AC50 up to about 27 µM;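 also: cells exposed to compound for two days before readout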); settings: JHH-DIPG-1 viability, CellTiter-Glo ATP luminescence
[4] = viability loss in pontine glioma line – cell-based, SU-DIPG-IV, MIPE4.0, CellTiter-Glo, qHTS, dose response (AID 1347063; cut-off not given, nearly all actives have AC50 up to about 30 µM;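 also: compound exposure lasted 48 hours before the viability readout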); settings: CellTiter-Glo ATP luminescence
[5] = growth inhibition of DIPG cells – cell-based, MIPE4.0 library, CellTiter-Glo luminescence, qHTS (AID 1347066; cut-off not given, nearly all actives have AC50 up to about 30 µM;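 also: cells exposed to compound for 48 hours before readout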); settings: SU-DIPG-VI viability, CellTiter-Glo ATP luminescence
[6] = viability loss in pontine glioma line – cell-based, SU-DIPG-XXV, MIPE5.0, CellTiter-Glo, qHTS, dose response (AID 1347065; cut-off not given, nearly all actives have AC50 up to about 26 µM;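 also: cells exposed to compound for 48 hours before ATP readout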); settings: CellTiter-Glo ATP luminescence
[7] = JHH-DIPG-1 glioma cell viability, MIPE5.0 library, CellTiter-Glo luminescence, qHTS (AID 1347067; cut-off not given, nearly all actives have AC50 up to about 26 µM;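 also: cells exposed to compound for 48 hours before readout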); settings: JHH-DIPG-1 glioma viability, CellTiter-Glo ATP luminescence
[8] = growth inhibition of DIPG cells – cell-based, MIPE5.0 library, qHTS (AID 1347068; cut-off not given, nearly all actives have IC50 up to about 30 µM;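 also: cells exposed to compound for 48 hours before viability readout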); settings: SU-DIPG-XXV viability
[9] = viability loss with induced miR-34 in A549 – imaging, A549 dox-inducible miR-34, nuclei and caspase counts, primary screen (AID 1347080;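 active = compounds whose cell count with miR-34 switched on is under 0.7 times the count with it off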); settings: A549 miR-34 inducible, Hoechst nuclei count, 48 h
[10] = MELAS cybrid and Rieske KO viability enhancers – cell-based, MELAS cybrids, Rieske KO mouse fibroblasts, CellTiter-Glo, primary screen (AID 1508586;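 active = mean z-score across replicates of 1.96 or higher in either the MELAS or the Rieske mutant cell line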;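 also: z relative to plate mean and SD of compound and empty wells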); settings: low glucose
[11] = viability loss in pontine glioma line – cell-based, SU-DIPG-XIII, MIPE5.0, CellTiter-Glo, qHTS, dose response (AID 1347064; cut-off not given, nearly all actives have AC50 up to about 23 µM;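 also: cells exposed to compound for 48 hours before the viability read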); settings: CellTiter-Glo ATP luminescence
[12] = compounds altering HSF1 focus formation in cells – imaging, Selleck Cancer Library (AID 1347162; in the data active = plate-normalised HSF1 focus index below about 0.46); settings: human cells, HSF1 nuclear foci imaging, at 10 µM; SSMD: measured here: HSF1 foci SSMD mean; cell count: measured here: cell number; plate-normalised HSF1 focus index: stronger effect = lower value
[13] = at 0.0195 µM, OCI-P5x cells, with rucaparib 20 µM, 100% = cells with rucaparib alone
[14] = at 0.0195 µM, OCI-P5x cells, without rucaparib
[15] = at 0.0781 µM, OCI-C5x cells, with rucaparib 10 µM, 100% = cells with rucaparib alone
[16] = at 0.0781 µM, OCI-C5x cells, without rucaparib
[17] = at 0.0781 µM, OCI-P5x cells, with rucaparib 20 µM, 100% = cells with rucaparib alone
[18] = at 0.0781 µM, OCI-P5x cells, without rucaparib
[19] = at 0.313 µM, OCI-C5x cells, with rucaparib 10 µM, 100% = cells with rucaparib alone
[20] = at 0.313 µM, OCI-C5x cells, without rucaparib
[21] = at 0.313 µM, OCI-P5x cells, with rucaparib 20 µM, 100% = cells with rucaparib alone
[22] = at 0.313 µM, OCI-P5x cells, without rucaparib
[23] = at 1.25 µM, OCI-C5x cells, with rucaparib 10 µM, 100% = cells with rucaparib alone
[24] = at 1.25 µM, OCI-C5x cells, without rucaparib
[25] = at 1.25 µM, OCI-P5x cells, with rucaparib 20 µM, 100% = cells with rucaparib alone
[26] = at 1.25 µM, OCI-P5x cells, without rucaparib
[27] = at 5 µM, OCI-C5x cells, with rucaparib 10 µM, 100% = cells with rucaparib alone
[28] = at 5 µM, OCI-C5x cells, without rucaparib
[29] = at 5 µM, OCI-P5x cells, with rucaparib 20 µM, 100% = cells with rucaparib alone
[30] = at 5 µM, OCI-P5x cells, without rucaparib
[31] = stronger effect = lower value, cell number ratio, induced over uninduced
[32] = measured here: relative caspase fold change +Dox/-Dox
[33] = measured here: total cells with miR-34 induction, stronger effect = lower value
[34] = measured here: total cells without miR-34 induction
[35] = MELAS cybrid survival, CellTiter-Glo 48 h, stronger effect = higher value
[36] = Rieske KO mouse fibroblast survival, CellTiter-Glo 72 h
[37] = at 0.000305 µM, OCI-C5x cells, with rucaparib 10 µM, 100% = cells with rucaparib alone
[38] = at 0.000305 µM, OCI-C5x cells, without rucaparib
[39] = at 0.000305 µM, OCI-P5x cells, with rucaparib 20 µM, 100% = cells with rucaparib alone
[40] = at 0.000305 µM, OCI-P5x cells, without rucaparib
[41] = at 0.00122 µM, OCI-C5x cells, with rucaparib 10 µM, 100% = cells with rucaparib alone
[42] = at 0.00122 µM, OCI-C5x cells, without rucaparib
[43] = at 0.00122 µM, OCI-P5x cells, with rucaparib 20 µM, 100% = cells with rucaparib alone
[44] = at 0.00122 µM, OCI-P5x cells, without rucaparib
[45] = at 0.00488 µM, OCI-C5x cells, with rucaparib 10 µM, 100% = cells with rucaparib alone
[46] = at 0.00488 µM, OCI-C5x cells, without rucaparib
[47] = at 0.00488 µM, OCI-P5x cells, with rucaparib 20 µM, 100% = cells with rucaparib alone
[48] = at 0.00488 µM, OCI-P5x cells, without rucaparib
[49] = at 0.0195 µM, OCI-C5x cells, with rucaparib 10 µM, 100% = cells with rucaparib alone
[50] = at 0.0195 µM, OCI-C5x cells, without rucaparib

O=C(NC1CCNCC1)c1[nH]ncc1NC(=O)c1c(Cl)cccc1Cl
inactive: viability [1, 15] 108% | viability [1, 16] 118%
active: viability [1, 13] 96.7% | viability [1, 14] 99% | viability [1, 17] 93.7% | viability [1, 18] 89.4% | viability [1, 19] 86.2% | viability [1, 20] 99.6% | viability [1, 21] 88% | viability [1, 22] 78.2% | viability [1, 23] 10.3% | viability [1, 24] 13.9% | viability [1, 25] 20.4% | viability [1, 26] 15.8% | viability [1, 27] 13% | viability [1, 28] 12.2% | viability [1, 29] 17.1% | viability [1, 30] 14%

COC[C@H](NC(=O)c1cnc(C)s1)C(=O)N[C@@H](COC)C(=O)N[C@@H](Cc1ccccc1)C(=O)[C@@]1(C)CO1
active: AC50 [2] 0.186 µM | AC50 [3] 0.148 µM | AC50 [4] 0.148 µM | AC50 [5] 0.332 µM

COc1ccc(F)c(F)c1C(=O)c1cnc(NC2CCN(S(C)(=O)=O)CC2)nc1N
1740: cell count [9, 33]
-3.07: z-score [10, 36]
inactive: outcome [5] | fold change [9, 31] 0.981
1770: cell count [9, 34]
0.805: fold change [9, 32]
active: AC50 [2] 1.86 µM | AC50 [3] 2.64 µM | AC50 [4] 1.18 µM | AC50 [6] 2.09 µM | AC50 [7] 3.72 µM | IC50 [8] 1.86 µM | z-score [10, 35] 2.86

CCc1ccc(C(=O)Nc2cc(CN3CCN(C)CC3)cc(C(F)(F)F)c2)cc1C#Cc1cnc2ccnn2c1
active: AC50 [2] 14.8 µM | AC50 [3] 10.5 µM | AC50 [4] 7.43 µM | AC50 [6] 11.8 µM | AC50 [5] 16.6 µM | AC50 [7] 13.2 µM | IC50 [8] 14.8 µM

CCN1CCC(n2cc(CNc3cc(Cl)c4ncc(C#N)c(Nc5ccc(F)c(Cl)c5)c4c3)nn2)CC1
active: AC50 [2] 18.6 µM | AC50 [3] 20.9 µM | AC50 [4] 18.7 µM | AC50 [6] 23.5 µM | AC50 [5] 16.6 µM

C#Cc1cccc(Nc2ncnc3cc(OCCOC)c(OCCO)cc23)c1
active: AC50 [2] 11.8 µM | AC50 [3] 6.62 µM | AC50 [4] 2.96 µM | AC50 [6] 7.42 µM | AC50 [7] 2.63 µM | viability [1, 17] 96.3% | viability [1, 19] 100% | viability [1, 21] 97.1% | viability [1, 23] 78.3% | viability [1, 24] 95.1% | viability [1, 25] 85.9% | viability [1, 26] 93.4% | viability [1, 27] 54.8% | viability [1, 28] 52.7% | viability [1, 29] 68.7% | viability [1, 30] 64.5%
2660: cell count [9, 33]
inactive: outcome [5] | fold change [9, 31] 0.787 | z-score [10, 35] -0.467 | viability [1, 37] 118% | viability [1, 38] 140% | viability [1, 39] 109% | viability [1, 40] 119% | viability [1, 41] 113% | viability [1, 42] 143% | viability [1, 43] 109% | viability [1, 44] 114% | viability [1, 45] 119% | viability [1, 46] 127% | viability [1, 47] 106% | viability [1, 48] 109% | viability [1, 49] 108% | viability [1, 50] 120% | viability [1, 13] 103% | viability [1, 14] 107% | viability [1, 15] 113% | viability [1, 16] 129% | viability [1, 18] 106% | viability [1, 20] 102% | viability [1, 22] 100%
3380: cell count [9, 34]
0.554: fold change [9, 32]
-0.287: z-score [10, 36]

CC/C(=C(/c1ccc(O)cc1)c1ccc(OCCNC)cc1)c1ccccc1
active: AC50 [2] 2.63 µM | AC50 [3] 23.5 µM | AC50 [11] 9.34 µM | AC50 [6] 3.32 µM | AC50 [5] 26.4 µM

O=C(O)c1ccc2c(c1)nc(Nc1cccc(Cl)c1)c1ccncc12
5180: cell count [9, 33]
0.974: fold change [9, 32]
-0.116: z-score [10, 36]
0.462: SSMD [12]
6500: cell count [9, 34]
7390: cell count [12]
active: AC50 [2] 8.33 µM | AC50 [3] 16.6 µM | AC50 [4] 7.43 µM | AC50 [6] 4.68 µM | AC50 [7] 2.95 µM | IC50 [8] 7.42 µM | viability [1, 43] 98.4% | viability [1, 47] 94% | viability [1, 49] 98% | viability [1, 13] 96% | viability [1, 15] 99.7% | viability [1, 17] 98.9% | viability [1, 19] 96.1% | viability [1, 21] 94.3% | viability [1, 23] 68.3% | viability [1, 24] 91.5% | viability [1, 25] 74.7% | viability [1, 26] 89.4% | viability [1, 27] 43.6% | viability [1, 28] 88.1% | viability [1, 29] 33.3% | viability [1, 30] 35.6%
inactive: fold change [9, 31] 0.797 | plate-normalised HSF1 focus index [12] 1.02 | z-score [10, 35] -0.486 | viability [1, 37] 103% | viability [1, 38] 125% | viability [1, 39] 103% | viability [1, 40] 105% | viability [1, 41] 119% | viability [1, 42] 130% | viability [1, 44] 111% | viability [1, 45] 106% | viability [1, 46] 118% | viability [1, 48] 104% | viability [1, 50] 126% | viability [1, 14] 115% | viability [1, 16] 116% | viability [1, 18] 110% | viability [1, 20] 115% | viability [1, 22] 107%
